From PubChem BioAssay (NCI)
The panel holds about 83,000 compounds, 20% with a hit somewhere; the sample as a whole holds those more often.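 The endpoint reported here, percent growth, reads 100 for growth as untreated, 0 for no net growth and -100 for all cells dead.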 Unmarked numbers belong to inactive results. Calls of active or inactive are those of the source. The calls were made as follows: active = growth percent below 10; inactive = the rest.

Tests used:
Assay in all cases: NCI-60 one-dose screen, 48 h (100 = growth as untreated, 0 = no growth, -100 = all killed)
NCI-H23 lung = details: 10 µM unless noted
NCI-H226 lung = details: 10 µM unless noted
NCI-H322M lung = details: 10 µM unless noted
HOP-62 NSCLC = details: 10 µM unless noted
NCI-H460 lung = details: 10 µM unless noted
HOP-92 NSCLC = details: 10 µM unless noted
NCI-H522 lung = details: 10 µM unless noted
A549/ATCC NSCLC = details: 10 µM unless noted
786-0 renal = details: 10 µM unless noted
COLO 205 colon = details: 10 µM unless noted
DU-145 prostate = details: 10 µM unless noted
K-562 leukemia = details: 10 µM unless noted
MALME-3M melanoma = details: 10 µM unless noted
MDA-MB-231 breast = details: 10 µM unless noted
SF-268 CNS = details: 10 µM unless noted
SF-295 CNS = details: 10 µM unless noted
SF-539 CNS = details: 10 µM unless noted
UACC-257 melanoma = details: 10 µM
M14 melanoma = details: 10 µM unless noted
RXF 393 renal = details: 10 µM unless noted

SMILES	growth (NCI-H23 lung)	growth (NCI-H226 lung)	growth (NCI-H322M lung)	growth (HOP-62 NSCLC)	growth (NCI-H460 lung)	growth (HOP-92 NSCLC)	growth (NCI-H522 lung)	growth (A549/ATCC NSCLC)	growth (786-0 renal)	growth (COLO 205 colon)	growth (DU-145 prostate)	growth (K-562 leukemia)	growth (MALME-3M melanoma)	growth (MDA-MB-231 breast)	growth (SF-268 CNS)	growth (SF-295 CNS)	growth (SF-539 CNS)	growth (UACC-257 melanoma)	growth (M14 melanoma)	growth (RXF 393 renal)
Cn1c2ccc(Br)cc2c2c3c(c4c5cc(F)ccc5oc4c21)C(=O)N(O)C3=O	77.2%	90.8%	103%	47.1%	45.9%	82.5%	72.1%	98.4%	97.6%	93.7%	88.1%	82.8%	-95.9% (active)	85.3%	70.7%	89.9%	83.5%	104%	89.4%	–
CC1OC(O[C@@H]2C(O)C(CO)OC(O[C@H]3COC(O[C@H]4CC[C@]5(C)[C@H]6CC[C@]78OC[C@@]9(CC[C@](C)(C=O)C[C@H]97)[C@H](O)C[C@@]8(C)[C@]6(C)CC[C@H]5C4(C)C)[C@@H](OC4OC(CO)[C@@H](O)[C@@H](O)[C@@H]4O)[C@@H]3O)[C@H]2OC2OC[C@@H](O)[C@@H](O)[C@@H]2O)[C@@H](O)[C@@H](O)[C@H]1O (stereo partly specified)	-15.2% (active)	-47.5% (active)	-35.3% (active)	-74.6% (active)	74.1%	15.5%	-55.4% (active)	-63.3% (active)	-53% (active)	-37.7% (active)	41.8%	–	-69.7% (active)	-48.4% (active)	-56.3% (active)	-59.2% (active)	1.77% (active)	-78% (active)	-47.3% (active)	-36.2% (active)
Cc1cccc(NC(c2cc3cccc4ccc5cccc2c5c43)c2nnnn2C(C)(C)C)c1C (stereo unspecified)	82.2%	31.9%	86.4%	86.5%	93.4%	90.2%	77.3%	92.7%	97.6%	102%	104%	96.6%	92.9%	78.6%	91.1%	87.2%	86.5%	94%	–	–
C/C=C/[C@@H]1C=C[C@@H]2C[C@H](C)CC[C@H]2[C@]1(C)/C(O)=C1/C(=O)[C@H](CO)N(C)C1=O	56.8%	69.1%	61.6%	37.9%	54.7%	56.9%	58.2%	42.3%	47.3%	78.1%	56.5%	46.5%	79.5%	80.1%	54.8%	43.3%	58.5%	–	62.2%	64.9%
CC1(C)CC[C@]2(C(=O)N3CCCNCC3)CC[C@]3(C)C(=CC[C@@H]4[C@@]5(C)CCC(=O)C(C)(C)[C@@H]5CC[C@]43C)[C@H]2C1	101%	103%	101%	109%	106%	96.6%	98.6%	106%	99.5%	115%	108%	96.8%	110%	106%	102%	104%	97.2%	105%	110%	–
CC1OC(O[C@@H]2[C@H](O)C(CO)OC(O[C@H]3COC(O[C@H]4CC[C@]5(C)[C@H]6CC[C@]78OC[C@@]9(CCC(C)(C)C[C@H]97)[C@H](O)C[C@@]8(C)[C@]6(C)CC[C@H]5C4(C)C)[C@@H](OC4OC(CO)[C@@H](O)[C@@H](O)[C@@H]4O)[C@@H]3O)[C@H]2OC2OC[C@@H](O)[C@@H](O)[C@@H]2O)[C@@H](O)[C@@H](O)[C@H]1O (stereo partly specified)	-62.7% (active)	-40% (active)	-78.2% (active)	-81% (active)	-65.2% (active)	-39.3% (active)	-72.4% (active)	-67.7% (active)	-80.9% (active)	-74.5% (active)	-79.7% (active)	–	-70.6% (active)	-72.2% (active)	-65.9% (active)	-92.3% (active)	-80.5% (active)	-76.2% (active)	-80.7% (active)	-92% (active)
O=C1C[C@@H](c2ccccc2)Oc2c(Cc3ccccc3O)c(O)c(Cc3cc(Cc4cc(Cc5ccccc5O)ccc4O)ccc3O)c(O)c21	94.7%	86%	110%	97.4%	104%	78%	107%	101%	100%	111%	102%	99.8%	95%	82.4%	85.2%	102%	101%	–	88.6%	94.7%
C/C(Cc1ccc(Cl)cc1)=C(/c1ccccc1)c1ccc(OCCN)cc1	98.2%	91.4%	99.8%	108%	104%	91.6%	96.1%	99.1%	106%	103%	106%	–	88.5%	98.7%	94.2%	99.7%	99.7%	106%	95.7%	102%
CC(C)C[C@H]1C(=O)O[C@H](C(C)C)C(=O)N(C)[C@@H](C(C)C)C(=O)O[C@H](C(C)C)C(=O)N(C)[C@@H](C(C)C)C(=O)O[C@H](C(C)C)C(=O)N1C	6.64% (active)	20.5%	13.3%	14.7%	8.47% (active)	-23.2% (active)	1.72% (active)	12.6%	23.3%	-89% (active)	24.4%	8.19% (active)	18%	8.5% (active)	20.4%	5.53% (active)	22.3%	–	18.5%	19.1%
COc1ccc2oc3c4[nH]c5ccccc5c4c4c(c3c2c1)C(=O)N(O)C4=O	91.8%	93.8%	108%	102%	99.5%	81%	99.3%	108%	101%	111%	101%	98.3%	105%	95.7%	100%	106%	98%	106%	102%	–
O=c1cc(-c2ccccc2)nc2sc(-c3c[nH]c4ccc(Br)cc34)nn12	104%	87.6%	92.8%	107%	106%	86%	86.2%	97.6%	92.6%	104%	103%	–	104%	89.8%	102%	99.8%	96.3%	–	–	104%
Cc1ccc(-c2cc(-c3ccc(N(C)C)cc3)n3c(n2)nc2ccccc23)cc1	57.1%	57%	103%	83.1%	61.7%	21.7%	25.4%	56.5%	80.8%	92.5%	87.2%	29.2%	96.1%	66%	88.7%	55%	89.8%	65.8%	77.2%	–
CC1OC(O[C@@H]2[C@H](O)C(CO)OC(O[C@H]3COC(O[C@H]4CC[C@]5(C)[C@H]6CC[C@]78OC[C@@]9(CC[C@](C)(C=O)C[C@H]97)C(=O)C[C@@]8(C)[C@]6(C)CC[C@H]5C4(C)C)[C@@H](O)[C@@H]3O)[C@H]2OC2OC[C@@H](O)[C@@H](O)[C@@H]2O)[C@@H](O)[C@@H](O)[C@H]1O (stereo partly specified)	94.8%	82.7%	93.3%	75.2%	98.5%	79.5%	87.1%	90.6%	95.5%	92.6%	108%	–	98.2%	79.7%	95.9%	89.9%	99.8%	95.3%	96.9%	87.4%
N#C/C(=C\c1ccc(-c2ccc(F)cc2)o1)C(=O)Nc1ncc(Cc2ccc(Cl)cc2Cl)s1	-37.2% (active)	69.3%	13.8%	-34.7% (active)	-74.2% (active)	36.7%	-8.78% (active)	-48% (active)	-28.3% (active)	66.8%	-46.5% (active)	15.5%	-52.7% (active)	20.1%	1.24% (active)	3.15% (active)	-2.12% (active)	84.1%	–	–
Cn1c2ccccc2c2c3c(c4c5ccc(Br)cc5oc4c21)C(=O)N(O)C3=O	80%	70.9%	96.8%	59.8%	42.3%	81.6%	48.7%	85.6%	89.8%	86.7%	86.1%	61.7%	113%	94.5%	78.6%	53.4%	96.2%	94.2%	89.3%	–
